Assay results as given in PubChem BioAssay (Tox21).
Results filed as inconclusive are left out. Calls of active or inactive are those of the source. Unless noted, calls follow the shape of the dose curve; as a rule, active = well fitted curve in the direction sought with a large enough effect in the repeat runs; inconclusive = weak or mixed curves; inactive = no such curve, though single readings can be large; an effect the other way counts as inactive or inconclusive.

Experiments:
[1] = qHTS assay to identify small molecule agonists of the peroxisome proliferator-activated receptor delta (PPARd) signaling pathway - cell viability counter screen (AID 743211); also: % is scaled to controls: 0 for no effect and ±100 for the full control effect; nearly all actives have a fitted effect of over 55% in size
How it was run: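 Read-out: CellTiter-Glo luminescence, 30 min RT, measured in the same wells as the beta-lactamase reporter. Cells: GeneBLAzer PPAR delta UAS-bla HEK293H, 3000 cells/well, compound exposure 17 h at 37C.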

[2] = target: Peroxisome proliferator-activated receptor delta (Homo sapiens) (UniProt Q03181); assay: qHTS assay to identify small molecule agonists of the peroxisome proliferator-activated receptor delta (PPARd) signaling pathway (AID 743212; calls by dose curve; also: % is scaled to controls: 0 for no effect and ±100 for the full control effect)
Peroxisome proliferator-activated receptor delta (Homo sapiens), sequence (Q03181 whole entry, looked up): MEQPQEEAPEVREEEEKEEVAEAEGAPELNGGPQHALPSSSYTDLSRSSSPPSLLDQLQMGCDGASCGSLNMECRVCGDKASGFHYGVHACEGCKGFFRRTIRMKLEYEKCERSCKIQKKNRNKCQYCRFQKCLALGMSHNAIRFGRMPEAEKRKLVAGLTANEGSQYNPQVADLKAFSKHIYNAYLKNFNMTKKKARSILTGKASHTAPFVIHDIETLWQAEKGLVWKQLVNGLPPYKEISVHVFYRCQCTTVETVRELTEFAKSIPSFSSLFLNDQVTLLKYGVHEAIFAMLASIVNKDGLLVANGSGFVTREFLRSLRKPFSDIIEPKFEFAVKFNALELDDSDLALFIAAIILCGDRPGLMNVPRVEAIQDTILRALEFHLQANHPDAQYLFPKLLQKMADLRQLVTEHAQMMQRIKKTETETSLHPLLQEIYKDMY
How it was run: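 Beta-lactamase reporter read by fluorescence (LiveBLAzer B/G FRET, 2 h, room temperature). Test agents, in DMSO, incubated at 37 C with PPARd-bla HEK293H cells.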

[3] = qHTS assay to identify small molecule antagonists of the peroxisome proliferator-activated receptor delta (PPARd) signaling pathway - cell viability counter screen (AID 743213); also: % is scaled to controls: 0 for no effect and ±100 for the full control effect; nearly all actives have a fitted effect of over 50% in size
How it was run: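 HEK293H cells with the PPARd UAS-bla reporter, co-treated 17 h at 37 C with compounds and L165041 (300 nM final), were lysed with CellTiter-Glo. Luminescence indicated viable cell content.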

[4] = target: Bile acid receptor (Homo sapiens) (UniProt Q96RI1); assay: qHTS assay to identify small molecule antagonists of the farnesoid-X-receptor (FXR) signaling pathway (AID 743217; active = well fitted inhibition curve with a large enough effect in the signal ratio in the repeat runs, not every such curve was filed as active; the % refers to the signal ratio; also: % is scaled to controls: 0 for no effect and ±100 for the full control effect)
Bile acid receptor (Homo sapiens), sequence (Q96RI1 whole entry, looked up): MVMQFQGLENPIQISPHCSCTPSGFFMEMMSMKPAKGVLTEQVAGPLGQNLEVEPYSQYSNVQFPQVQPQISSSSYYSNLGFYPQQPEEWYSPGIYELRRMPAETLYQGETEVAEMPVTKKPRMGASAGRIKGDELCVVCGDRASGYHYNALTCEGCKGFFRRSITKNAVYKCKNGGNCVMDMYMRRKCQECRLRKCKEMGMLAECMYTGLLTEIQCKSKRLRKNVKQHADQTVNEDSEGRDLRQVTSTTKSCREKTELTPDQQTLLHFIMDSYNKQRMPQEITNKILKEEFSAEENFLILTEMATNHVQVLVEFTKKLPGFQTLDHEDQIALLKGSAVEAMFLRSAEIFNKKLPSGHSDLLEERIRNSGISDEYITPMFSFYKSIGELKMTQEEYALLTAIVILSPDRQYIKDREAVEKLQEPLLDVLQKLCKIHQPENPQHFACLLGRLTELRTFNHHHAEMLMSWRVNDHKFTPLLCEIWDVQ
How it was run: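 Quantitative HTS, beta-lactamase reporter format: FXR-UAS-bla HEK 293T cells co-treated 16 h at 37 °C with compounds and 50 uM final chenodeoxycholic acid, then read by B/G FRET fluorescence.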

[5] = qHTS assay to identify small molecule agonists of the farnesoid-X-receptor (FXR) signaling pathway - cell viability counter screen (AID 743218); also: % is scaled to controls: 0 for no effect and ±100 for the full control effect; nearly all actives have a fitted effect of over 45% in size
How it was run: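 Same-well cytotoxicity check on FXR-UAS-bla HEK 293T cells: 5 h attachment, 16 h compound at 37 C, CellTiter-Glo luminescence read at room temperature after 30 min.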

[6] = target: Bile acid receptor (Homo sapiens) (UniProt Q96RI1); assay: qHTS assay to identify small molecule agonists of the farnesoid-X-receptor (FXR) signaling pathway (AID 743220; active = well fitted activation curve with a large enough effect in the signal ratio in the repeat runs, not every such curve was filed as active; the % refers to the signal ratio; also: % is scaled to controls: 0 for no effect and ±100 for the full control effect)
How it was run: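 FXR-UAS-bla HEK 293T cells carrying a UAS-driven beta-lactamase reporter were plated for 5 h at 37C/5% CO2, then exposed to DMSO-dissolved Tox21 10K compounds for 16 h at 37C. A LiveBLAzer B/G FRET substrate was loaded for 2 h at room temperature before fluorescence reading.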

[7] = qHTS assay to identify small molecule antagonists of the farnesoid-X-receptor (FXR) signaling pathway - cell viability counter screen (AID 743221; active = well fitted cell-killing curve with a large enough effect in the repeat runs, not every such curve was filed as active; also: % is scaled to controls: 0 for no effect and ±100 for the full control effect; nearly all actives have a fitted effect of over 50% in size)
How it was run: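 HEK 293T FXR-bla cells, 5 h pre-incubation; compound + CDCA 50 uM final, 16 h, 37 C; beta-lactamase FRET read first, then CellTiter-Glo luminescence, 30 min RT.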

[8] = qHTS assay to identify small molecule agonists of the vitamin D receptor (VDR) signaling pathway - cell viability counter screen (AID 743224); also: series mostly up to about 63 µM; % is scaled to controls: 0 for no effect and ±100 for the full control effect; nearly all actives have a fitted effect of over 50% in size
How it was run: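 Counter screen for cytotoxicity: VDR-bla cells at 2,000 cells/well, 16 h compound exposure, then CellTiter-Glo luminescence after the beta-lactamase measurement.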

[9] = qHTS assay to identify small molecule agonists of the NFkB signaling pathway (AID 1159509; active = well fitted curve in the direction sought with a large enough effect in the signal ratio in the repeat runs, not every such curve was filed as active; the % refers to the signal ratio; also: series mostly up to about 61 µM; % is scaled to controls: 0 for no effect and ±100 for the full control effect)
How it was run: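 Beta-lactamase reporter assay run in quantitative high-throughput format on an NF-kB-responsive ME-180 line, with 5 hr compound treatment and a FRET-based blue/green fluorescence readout.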

[10] = qHTS assay to identify small molecule agonists of the NFkB signaling pathway - cell viability counter screen (AID 1159515; calls by dose curve; also: series mostly up to about 61 µM; % is scaled to controls: 0 for no effect and ±100 for the full control effect; nearly all actives have a fitted effect of over 55% in size)
How it was run: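 Counter screen run alongside the NFkB-bla agonist assay: ME-180 reporter cells exposed to compounds for 5 hr, then lysed with CellTiter-Glo in the same wells. Luminescence, read after 30 min, reflects viable cells.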

[11] = qHTS assay to identify small molecule agonists of the endoplasmic reticulum stress response signaling pathway (AID 1159516; active = well fitted activation curve with a large enough effect in the signal ratio in the repeat runs, not every such curve was filed as active; the % refers to the signal ratio; also: % is scaled to controls: 0 for no effect and ±100 for the full control effect)
How it was run: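 For this screen, HeLa cells stably carrying beta-lactamase under the ER stress response element received test compounds, positive controls or DMSO for 5 hr at 37 C; B/G FRET substrate was then added and dual-wavelength emission recorded.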

[12] = qHTS assay to identify small molecule agonists of the endoplasmic reticulum stress response signaling pathway - cell viability counter screen (AID 1159517; calls by dose curve; also: series mostly up to about 61 µM; % is scaled to controls: 0 for no effect and ±100 for the full control effect; nearly all actives have a fitted effect of over 50% in size)
How it was run: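 Cytotoxicity of test compounds toward ESRE-bla HeLa cells was assessed after 5 hr exposure. The luminescent CellTiter-Glo signal was measured 30 min after reagent addition.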

[13] = qHTS assay to identify small molecule antagonists of the retinoid-related orphan receptor gamma (ROR-gamma) signaling pathway - cell viability counter screen (AID 1159520)
How it was run: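 Tet-on ROR gamma CHO cells (1,000/well) were plated 4 hr, given compounds in DMSO for 2 hr at 37 C, then induced with 1 uM final doxycycline for 16 hr. Viability was read as ATP by CellTiter-Glo luminescence after 30 min.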

[14] = qHTS assay to identify small molecule agonists of the AP-1 signaling pathway - cell viability counter screen (AID 1159525; calls by dose curve; also: nearly all actives have a fitted effect of over 55% in size)
How it was run: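 Each titration point was normalised to DMSO and tetra n-octyl ammonium bromide controls. The read was Cell Titer Glo luminescence after 30 min at RT, following 5 h compound exposure of ME-180 AP-1-bla cells at 37 °C.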

[15] = qHTS assay to identify small molecule agonists of the AP-1 signaling pathway (AID 1159526; calls by dose curve; also: % is scaled to controls: 0 for no effect and ±100 for the full control effect)
[16] = target: Vitamin D3 receptor (Homo sapiens) (UniProt P11473); assay: qHTS assay to identify small molecule agonists of the vitamin D receptor (VDR) signaling pathway (AID 743222; calls by dose curve; also: % is scaled to controls: 0 for no effect and ±100 for the full control effect)
Vitamin D3 receptor (Homo sapiens), sequence (P11473 whole entry, looked up): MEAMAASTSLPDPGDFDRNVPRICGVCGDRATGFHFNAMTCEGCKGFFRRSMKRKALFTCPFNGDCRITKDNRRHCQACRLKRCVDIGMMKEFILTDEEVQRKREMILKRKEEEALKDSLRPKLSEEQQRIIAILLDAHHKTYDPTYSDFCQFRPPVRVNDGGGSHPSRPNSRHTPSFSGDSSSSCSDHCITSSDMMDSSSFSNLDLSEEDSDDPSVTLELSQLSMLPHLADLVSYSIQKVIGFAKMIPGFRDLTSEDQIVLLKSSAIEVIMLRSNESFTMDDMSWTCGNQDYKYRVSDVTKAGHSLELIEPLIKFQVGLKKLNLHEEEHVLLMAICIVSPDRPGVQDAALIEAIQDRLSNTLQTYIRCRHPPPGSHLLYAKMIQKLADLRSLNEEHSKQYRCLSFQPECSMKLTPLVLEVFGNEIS
How it was run: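 Using LiveBLAzer B/G FRET detection, agonism was scored in VDR-bla cells exposed overnight (16 h, 37C) to DMSO-dissolved compounds; substrate incubation was 2 h at room temperature.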

[17] = target: Vitamin D3 receptor (Homo sapiens) (UniProt P11473); assay: qHTS assay to identify small molecule antagonists of the vitamin D receptor (VDR) signaling pathway (AID 743223; active = well fitted inhibition curve with a large enough effect in the signal ratio in the repeat runs, not every such curve was filed as active; the % refers to the signal ratio; also: % is scaled to controls: 0 for no effect and ±100 for the full control effect)
How it was run: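 Beta-lactamase reporter read-out: FRET substrate fluorescence after 2 h at room temperature, following 16 h exposure of VDR-bla cells to test compound plus 3 nM (final) 1alpha,25-dihydroxyvitamin D3 agonist at 37C.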

[18] = qHTS assay to identify small molecule antagonists of the vitamin D receptor (VDR) signaling pathway - cell viability counter screen (AID 743225)
How it was run: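 Viability counter screen run in the same wells as the beta-lactamase reporter assay: HEK 293T VDR-UAS-bla cells, 16 h compound exposure at 37C with 3 nM (final) 1-alpha,25-dihydroxyvitamin D3. CellTiter-Glo luminescence, 30 min, room temperature.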

[19] = target: Nuclear receptor ROR-gamma (Homo sapiens) (UniProt P51449); assay: qHTS assay to identify small molecule antagonists of the retinoid-related orphan receptor gamma (ROR-gamma) signaling pathway (AID 1159521)
How it was run: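 Luminescence readout (ONE-Glo, 30 min RT) after 16 h doxycycline induction; loss of signal scored as antagonism. CHO cells with TET-inducible RORγ and RORE-LUC reporter; compounds added 2 h before 1 uM final doxycycline.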

[20] = target: Peroxisome proliferator-activated receptor delta (Homo sapiens) (UniProt Q03181); assay: qHTS assay to identify small molecule antagonists of the peroxisome proliferator-activated receptor delta (PPARd) signaling pathway (AID 743215; active = well fitted inhibition curve with a large enough effect in the signal ratio in the repeat runs, not every such curve was filed as active; the % refers to the signal ratio)
How it was run: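 Screen format: qHTS, antagonist mode. HEK293H PPARd-bla cells received compound and 300 nM L165041 (final), 17 h, 37 C. Beta-lactamase detected via FRET substrate fluorescence, 2 h, room temperature.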

COc1cc2c(Nc3ccc(Br)cc3F)ncnc2cc1OCC1CCN(C)CC1
inactive: outcome [1] | outcome [2] | outcome [3] | outcome [4] | Potency [5] | outcome [6] | outcome [7] | outcome [8] | outcome [9] | outcome [10] | outcome [11] | outcome [12] | outcome [13] | outcome [14] | outcome [15]

O=CO
inactive: viability change, negative = cytotoxic [3] 11.9% [at 6.26 µM] | activity change, negative = inhibition [4] -0.433% [at 5.95 µM] | viability change, negative = cytotoxic [5] 0.465% [at 5.95 µM] | activation [6] -0.16% [at 5.95 µM] | activity change, negative = cytotoxicity [7] -2.88% [at 5.95 µM] | activation [16] -1.04% [at 6.01 µM] | activity change, negative = inhibition [17] 3.44% [at 6.95 µM] | activity change, negative = cytotoxicity [8] -15.6% [at 5.95 µM] | viability change, negative = cytotoxic [18] 3.57% [at 6.95 µM] | activation [9] -0.32% [at 6.95 µM] | activity, negative = cytotoxic [10] -18.4% [at 6.95 µM] | activation [11] -2.58% [at 6.95 µM] | activity change, negative = cytotoxicity [12] -1.24% [at 6.95 µM] | activity, negative = cytotoxicity [13] 0.77% [at 8.39 µM] | activity change, negative = inhibition [19] 22.1% [at 8.39 µM] | viability change, negative = cytotoxic [14] 1.49% [at 6.97 µM] | activation [15] 1.24% [at 6.97 µM]

CC(C)COC(=O)COc1ccc(Cl)cc1Cl
inactive: outcome [1] | outcome [2] | outcome [3] | outcome [20] | outcome [4] | Potency [5] | outcome [6] | outcome [7] | outcome [16] | outcome [17] | outcome [8] | outcome [18] | outcome [9] | outcome [10] | outcome [11] | outcome [12] | outcome [13] | outcome [19] | outcome [15]

Nc1ccc(/C=C/c2ccc(N)cc2S(=O)(=O)O)c(S(=O)(=O)O)c1
inactive: activity change, negative = cytotoxicity [1] 4.06% [at 0.55 µM] | activation [2] -0.496% [at 0.55 µM] | viability change, negative = cytotoxic [3] -6.12% [at 0.575 µM] | ratio activity, negative = inhibition [20] -1.73% [at 0.575 µM] | activity change, negative = inhibition [4] 3.76% [at 0.55 µM] | viability change, negative = cytotoxic [5] 14.9% [at 0.55 µM] | activation [6] 1.54% [at 0.55 µM] | activity change, negative = cytotoxicity [7] 5.38% [at 0.55 µM] | activation [16] 1.93% [at 0.554 µM] | activity change, negative = inhibition [17] 0.787% [at 0.628 µM] | activity change, negative = cytotoxicity [8] 8.54% [at 0.55 µM] | viability change, negative = cytotoxic [18] 9.91% [at 0.628 µM] | activation [9] 0.561% [at 0.628 µM] | activity, negative = cytotoxic [10] 1.66% [at 0.628 µM] | activation [11] 0% [at 0.628 µM] | activity change, negative = cytotoxicity [12] 9.94% [at 0.628 µM] | activity, negative = cytotoxicity [13] -1.32% [at 0.349 µM] | activity change, negative = inhibition [19] 35.7% [at 0.35 µM] | activation [15] -7.74% [at 0.29 µM]

C[N+](C)(C)CC(O)CCl (stereo not drawn)
inactive: outcome [1] | outcome [2] | outcome [3] | Potency [5] | outcome [7] | outcome [16] | outcome [17] | outcome [8] | outcome [18] | outcome [9] | outcome [10] | outcome [11] | outcome [12] | outcome [13] | outcome [14] | outcome [15]

CC(=O)OC[C@H]1O[C@@H](OC(C)=O)[C@H](OC(C)=O)[C@@H]1OC(C)=O
inactive: outcome [1] | outcome [2] | outcome [4] | Potency [5] | outcome [6] | outcome [7] | outcome [16] | outcome [17] | outcome [8] | outcome [18] | outcome [9] | outcome [10] | outcome [11] | outcome [12] | outcome [13] | outcome [19] | outcome [15]
